# Screening results: PubChem, National Center for Advancing Translational Sciences (NCATS)
# Shown are actives, neighbours in structure and some others; about 1.7% of the full set was active somewhere.
# GLP-1R agonist = qHTS of GLP-1 Receptor Agonists | Glucagon-like peptide 1 receptor (Homo sapiens), P43220 | HEK293 GLP-1R CRE-luciferase, luminescence, 4-6 h; cells express a hypersensitive GLP-1R form | Potency, µM (highest dose often 45.6 µM), for inactives: at the highest dose activation, most hits filed as activators | 0.007% of 380,000 active | AID 624172, 2012; note: % of control where 0% means no effect
# HEK293 tox = qHTS of GLP-1 Receptor Inverse Agonists: Cytotox Screen | HEK293 cAMP-luciferase reporter cells, luminescence, 24 h | Potency, µM (top dose mostly 38.3 µM), inactives show at the top dose activity change, negative = inhibition, usual class: inhibitors | 0.13% of 410,000 active | AID 624418, 2012;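 note: loss of luciferase light is scored as toxicity; % is set by controls: 0 for no effect and ±100 for the full control effect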
#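 Seeding density was 200 cells/uL; after overnight-length (12 h) culture, 23 nL compounds went on for 24 h at 37 °C. Readout used a luciferase detection reagent, luminescence taken after 12 min at room temperature.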
# PTHR1 agonist = qHTS for PTHR1 Agonists: Primary Screen; Parathyroid hormone/parathyroid hormone-related peptide receptor (Homo sapiens), Q03431; HEK293 GP2 PTHR1 cells, GloSensor cAMP luminescence, 1 h; Potency, µM (series often up to 115 µM), for inactives: at the highest dose activation, usual class: activators; 0.075% of 410,000 active; AID 743266, 2014; note: nearly all actives have a fitted effect of over 55% in size
# Target sequence (Q03431 whole entry, looked up): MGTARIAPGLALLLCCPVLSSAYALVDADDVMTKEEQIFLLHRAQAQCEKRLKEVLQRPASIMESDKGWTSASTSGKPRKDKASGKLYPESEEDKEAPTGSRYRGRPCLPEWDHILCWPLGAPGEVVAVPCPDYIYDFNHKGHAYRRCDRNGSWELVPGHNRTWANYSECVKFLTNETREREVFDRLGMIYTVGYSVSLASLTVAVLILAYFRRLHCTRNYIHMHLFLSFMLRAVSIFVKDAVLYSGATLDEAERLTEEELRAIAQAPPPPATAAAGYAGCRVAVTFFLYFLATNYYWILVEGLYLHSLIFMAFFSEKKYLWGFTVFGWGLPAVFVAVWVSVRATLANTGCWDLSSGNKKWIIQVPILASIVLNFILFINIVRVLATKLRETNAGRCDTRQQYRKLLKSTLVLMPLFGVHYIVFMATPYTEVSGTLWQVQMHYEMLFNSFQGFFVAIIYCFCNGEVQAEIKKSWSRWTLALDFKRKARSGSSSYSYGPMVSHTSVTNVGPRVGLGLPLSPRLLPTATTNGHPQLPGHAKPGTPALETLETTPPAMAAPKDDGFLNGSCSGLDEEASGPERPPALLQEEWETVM
#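 HEK-293-derived GP2 cells expressing PTHR1 and a GloSensor cAMP reporter, 3,000/well, plated overnight, given luciferin plus IBMX (each 0.5 mM as added) for 1 h at 37 °C, then compound for 1 h at 37 °C. Luminescence was read after 15 min at room temperature.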
# GLP1R inv ag = qHTS of GLP-1 Receptor Inverse Agonists (Inhibition Mode) | Glucagon-like peptide 1 receptor (Homo sapiens), P43220 | HEK293 GLP-1R CRE-luciferase, luminescence, 24 h; GLP-1R form is constitutively active | Potency, µM (doses to about 38.3 µM), for inactives: at the top dose activity change, negative = inhibition, actives largely listed as inhibitors | 1.6% of 410,000 active; note: % is set by controls: 0 for no effect and ±100 for the full control effect; nearly all actives have a fitted effect of over 55% in size
#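 HEK293 cells stably co-expressing constitutively active GLP-1R and a cAMP-responsive luciferase reporter were seeded in DMEM with 10% Nu serum, given compounds after 12 h, and incubated 24 h at 37 deg C. Luminescence was then read.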
# Numbers without * were called inactive; i = inactive; ? = inconclusive; / = not tested or not shown; [ ] = remark or other dose. Calls come from the whole dose curve; as a rule, active = well fitted curve in the direction sought with a large enough effect; inconclusive = small, poorly fitted or top-dose-only effect, or another doubt; inactive = no such curve, though single readings can be large; an effect the other way counts as inactive or inconclusive. Potency is the fitted concentration of half-maximal effect.
SMILES,GLP-1R agonist,HEK293 tox,PTHR1 agonist,GLP1R inv ag
COc1ccc(-c2nc3ccccc3o2)cc1NC(=O)c1cccc2c(Cl)cccc12,/,-10.6%,-28.2%,26.4%
C=CCN(CC=C)C(=S)NC(=O)c1ccc(-c2ccccc2)cc1,-10.6%,?,-35.7%,?
Cc1csc(N=Nc2ccc(N(C)C)cc2)[n+]1[O-],-6.9%,3.98µM*,-33.1%,?
COc1cccc(CNC(=O)C(C)n2c(=O)cc(-c3ccccc3)c3c(C)nn(C)c32)c1 (stereo unspecified),/,8.1%,-19.9%,2.0%
COc1ccc(C2/C=C\CN(C(=O)Nc3ccc(C(F)(F)F)cc3)CC(=O)N2Cc2ccc(F)cc2)cc1 (stereo unspecified),-3.2%,-19.5%,-30.6%,11.2µM*
Cc1cccc(C)c1NC(=O)CN(C)C(=O)c1ccccc1Cc1ccccc1,5.1%,-4.0%,i,?
CCC(C)(C)NC(=O)c1ccccc1Oc1ccccc1,12.9%,-9.7%,i,14.1µM*
O=C1CCCc2ccccc2N1Cc1ccc(Cl)cc1Cl,-6.4%,-1.0%,-10.2%,11.2µM*
O=c1[nH]ncc(N2CCN(C(c3ccccc3)c3ccccc3)CC2)c1Cl,-1.0%,7.6%,i,12.6µM*
CSc1ccc(CN(C)C(=O)c2cccc(S(=O)(=O)NCc3ccccc3)c2)cc1,8.6%,-2.0%,-30.5%,5.01µM*
CN1CCN(C(=S)c2cn(Cc3cccc(F)c3)c3ccccc23)CC1,10.0%,-12.6%,-4.8%,?
Cc1nc2c(sc(=S)n2Cc2ccco2)c(=O)n1CC(=O)Nc1ccccc1,-2.2%,-6.5%,-21.1%,4.47µM*
CCOC(=O)C1=NNC(C(=O)c2ccccc2)C1c1ccc(Cl)cc1 (stereo unspecified),11.3%,0.6%,-0.6%,?
CCN(Cc1nc2ccccc2c(=O)[nH]1)C(=O)COc1ccccc1Cc1ccccc1,16.5%,-24.7%,-15.9%,12.6µM*
CCCCc1nn2c(=O)cc(COC(=O)c3ccccc3C)nc2s1,/,3.1%,-6.6%,18.1%
COc1ccc(N(CC(=O)Nc2ccc(C)cc2C)S(=O)(=O)c2c(C)n[nH]c2C)cc1,-4.8%,-9.8%,16.6%,?
C#CCN(C(=O)c1cc(COc2ccc(C)c(C)c2)on1)C1CCCCC1,9.4%,-4.1%,-32.3%,10µM*
CCCCNC(=O)CSc1nc2nc(C)c(Cc3ccccc3C)c(C)n2n1,/,-3.2%,i,-10.7%
CC1=C(C(=O)N2CCN(c3ccc(Cl)cc3)CC2)C2(CCC(C)CC2)OC1=O (stereo unspecified),/,12.0%,-73.1%,0.7%
COc1ccc(NC(=O)CCS(=O)(=O)c2ccc3nc(C)sc3c2)cc1Cl,/,-5.6%,i,-8.6%
CC(=O)c1cccc(Oc2cc(NN3CCCCC3)c([N+](=O)[O-])cc2[N+](=O)[O-])c1,17.9%,?,-23.9%,10µM*
COc1cccc(-c2csc(N3CCN(C(=O)NC45CC6CC(CC(C6)C4)C5)CC3)n2)c1,-10.5%,0.8%,-28.7%[57.5 µM],5.01µM*
O=S(=O)(c1ccccc1)N1CCN(C(c2ccccc2)c2ccc(OC(F)(F)F)cc2)CC1 (stereo unspecified),0.5%,3.8%,-35.7%,10µM*
Cn1c(Cl)nc2ccccc21,-4.3%,-10.8%,i,0.0%
Cc1ccc(-c2csc(=Nc3ccc(F)cc3)n2Cc2ccc3c(c2)OCO3)cc1C,/,1.2%,-1.5%,10.8%
SMILES,GLP-1R agonist,HEK293 tox,PTHR1 agonist,GLP1R inv ag
CCOc1ccc(C2c3[nH]c4ccccc4c3CCN2C(=O)CSc2ccccc2)cc1 (stereo unspecified),/,3.1%,28.1%,5.01µM*
COc1ccccc1C(=O)NCC(c1cccs1)N1CCc2ccccc21 (stereo unspecified),-4.2%,-0.2%,-24.2%,10µM*
COc1ccc(C2/C=C\CN(C(=O)C3CCCC3)[C@H](Cc3ccccc3)C(=O)N2Cc2ccc(F)cc2)cc1 (stereo partly specified),-3.4%,6.2%,-22.7%,4.47µM*
CCc1ccc(CN(Cc2cn[nH]c2-c2ccc(OC)cc2)C(=O)Nc2ccc(Br)cc2)cc1,/,-19.4%,-8.6%,?
CCOC(=O)c1c(NC(=O)C(NCCN(C)C)c2ccccc2)sc2c1CCCC2 (stereo unspecified),19.8%,3.98µM*,i,?
COc1ccccc1NC(=O)CN1C(=O)C(c2ccc(F)cc2)=NC12CCCCC2,/,-4.6%,-39.0%,?
CCN(c1cccc(C)c1)C(CNS(=O)(=O)c1ccccc1)c1ccccc1 (stereo unspecified),/,-3.4%,-17.4%,?
CCCCNC(=O)C1=C(N)C(C(=O)Nc2ccc(C)c(S(=O)(=O)N3CCCCC3)c2)SC1=Nc1ccc(C)cc1C (stereo unspecified),-4.5%,8.7%,i,12.6µM*
CC(NC(=O)CN(C)Cc1nc2ccccc2c(=O)[nH]1)c1ccccc1 (stereo unspecified),-2.1%,-0.5%,i,21.6%
C[C@H](OC(=O)NCc1ccc(C(F)(F)F)cc1)[C@@H]1O[C@@]2(C)CCC[C@@H]1O2,-2.1%,0.9%,i,?
O=S(=O)(c1cccs1)N1CN(Cc2ccc(Cl)cc2)c2nc3ccccc3nc21,-4.8%,-8.3%,-3.8%[57.5 µM],0.6%
CCc1ccc(OCCNC(=O)c2ccccc2SCc2ccccc2)cc1,-2.1%,4.0%,-11.5%,7.08µM*
Cc1ccc(Cn2c(CNC(=O)c3ccccc3Br)nc3cccnc32)cc1,/,-2.4%,-5.9%,0.5%
CC(NC(=O)NC12CC3CC(CC(C3)C1)C2)c1ccc2c(c1)OCO2 (stereo unspecified),-0.4%,3.7%,-24.8%,11.2µM*
O=C(COc1ccc2ccccc2c1Br)N1CCCCC1,9.2%,3.6%,-13.5%,10µM*
S=C(NCc1ccccc1)Nc1cccc2ccccc12,-3.1%,?,-37.2%,10µM*
CC1(C)CN(c2ccccc2)N(C(=O)c2ccc(F)cc2)C1=O,-12.0%,-18.4%,-9.7%[57.5 µM],0.0%
C#CCn1c(=NC(=O)c2ccc(S(=O)(=O)N3CCc4ccccc4C3)cc2)sc2cc(S(N)(=O)=O)ccc21,-31.4%,3.55µM*,i,3.98µM*
O=C(Nc1nnc(SCc2ccc(F)cc2)s1)c1ccccn1,?,5.62µM*,-18.6%,?
COCCCNC(=S)N1CCC(C(=O)c2ccc(Cl)cc2)CC1,-0.4%,-1.2%,-75.7%,5.62µM*
O=C(O)CCCCNCc1ccccc1,-4.8%,9.6%,-3.0%,11.3%
CC(C)SC1=NC(C)(C)C=C(/C=C/c2c(Cl)cccc2Cl)N1,-12.7%,-5.8%,i,2.82µM*
Cc1ccc(S(=O)(=O)N2[C@@H](c3ccc(Cl)cc3)C(C(=O)O)=CC[C@H]2c2ccc(Cl)c(Cl)c2)cc1,-3.5%,-25.5%,-70.1%,3.55µM*
Cc1nc2c(sc(=S)n2Cc2ccco2)c(=O)n1CC(=O)Nc1ccccc1F,8.1%,-8.8%,-10.4%,?
